Results on 53 compounds are retold here after ChEMBL document CHEMBL4513216, “Probing the Open Global Health Chemical Diversity Library for Multistage-Active Starting Points for Next-Generation Antimalarials” (ACS Infect Dis, 2020).

Screen size: about 69,000 compounds; about 8,600 (12%) showed an effect of 50% or more. The sample holds strong results, similar compounds and a random draw of the others, so the mix is not that of the screen.

This experiment concerns Plasmodium berghei. Description: Screen against P. berghei liver stage (PbLuc), transformed with Luciferase, at 10uM. In kind it is functional, HepG2. Conditions: tested at 10 uM.
Turning to `CC(C)c1ccccc1OCCNC(=O)N1CCC(CC(N)=O)CC1`, the INHIBITION came out at 5.76%.

For `COCCc1noc(CN2CCCCC2Cn2nc(C)cc2C)n1` (stereo not drawn), the INHIBITION came out at 18.4%.

With `CCc1csc(C2CCCN(C(=O)c3cc(C4CC4)[nH]n3)C2)n1` (stereo not drawn), the INHIBITION is 27.8%.

For `Cc1nc(Nc2nccs2)cc(C2CN(C(C)C)C2)n1`, the INHIBITION is -17.9%.

`CCn1cc(CN2CCCC2c2nc(C(C)C)no2)cc1C#N` (stereo not drawn): the INHIBITION is 25.8%.

Consider `Fc1cccc(-c2nnn3c2COC(CNCc2ccsc2)C3)c1` (stereo not drawn), for which the INHIBITION is on record as 52%.

In the case of `O=C(CC1CCCC1)NCCS(=O)(=O)N1CCN(c2ccccc2)CC1`, the INHIBITION is -16.4%.

Take `CC(CNC(=O)c1cnccn1)Oc1ccc(F)cc1` (stereo not drawn): the INHIBITION stood at 69.9%.

Take `CSCCC(C)(O)CNS(=O)(=O)Cc1cccc(C)c1` (stereo not drawn): the INHIBITION was 17%.

As to `CC(C)[C@H]1COC(=O)N1CC(=O)N1CCN(C(=O)c2ccco2)CC1`, the INHIBITION worked out at 7.6%.

With `CC(C)(C)OC(=O)N1CCC[C@H](NCc2cc[nH]c2)C1`, the INHIBITION is given as 49.5%.

Consider `CC(Nc1cccc(CN2CCOC2=O)c1)C(=O)NC(=O)NC(C)(C)C` (stereo not drawn), for which the INHIBITION came to 3.75%.

As for `CC(C)(C)OC(=O)N1CCCc2ccc(NCc3ccon3)cc21`, the INHIBITION is reported as 55.4%.

For `NC(C(=O)N1CCSc2ccccc2C1)c1ccccc1` (stereo not drawn), the INHIBITION is recorded as -22.1%.

For `O=C(N1CCOCC1)N1CCN(c2ccnc3ccsc23)CC1`, the INHIBITION is on record as 5.76%.

On to `O=C(CCc1ccccc1)C1CCCN(Cc2cncn2C2CC2)C1` (stereo not drawn), for which the INHIBITION is 27.4%.

Consider `CC(=O)N1CCCC1c1cc(Nc2nnc(C)s2)nc(C)n1` (stereo not drawn), for which the INHIBITION worked out at 26.8%.

On to `CCSc1ccc(C(C)NC(=O)CNS(C)(=O)=O)cc1` (stereo not drawn), for which the INHIBITION was found to be 51.7%.

For the compound `CNS(=O)(=O)c1ccc(CNC(=O)N(C)CC(C)C)cc1`, the INHIBITION was 18.3%.

As to `O=C(Nc1nncs1)NC1CCN(Cc2ccccc2)C1` (stereo not drawn), the INHIBITION was 12.433%.

Take `CCC(NC1Cc2ccccc2C1)c1ccc(S(C)(=O)=O)cc1` (stereo not drawn): the INHIBITION is 29.4%.

As for `CNC(=O)CCN1CCCCCC1c1ccc(C)o1` (stereo not drawn), the INHIBITION is 72.5%.

As for `CC(=O)NCCNC(=O)Nc1cccc(Cl)c1SC(F)F`, the INHIBITION is given as 46.4%.

Turning to `Cc1nc(NC(=O)c2c(-n3cnnn3)sc(C)c2C)sc1C`, the INHIBITION is given as 92.5%.

Regarding `Cc1cc(N2C[C@H](NC(=O)C3(C#N)CCOCC3)[C@@H](C(C)C)C2)ccn1`, the INHIBITION turned out to be 30.7%.

As for `Cc1ccnn1CCNC(=O)C1CCN(S(=O)(=O)c2ccc(F)cc2)C1` (stereo not drawn), the INHIBITION stood at 41.2%.

As for `CCC(CNC(=O)c1ccccc1OC)N1CCc2ccccc2C1` (stereo not drawn), the INHIBITION came to 63.3%.

For the compound `Cc1noc(-c2ccnc(Oc3ccc(CN4CCCC4)cc3F)c2)n1`, the INHIBITION turned out to be 87.4%.

On to `Cc1ccc(OCCNc2cccc(C(=O)N3CCOCC3)c2)cc1`, for which the INHIBITION stood at -17.3%.

As for `O=c1[nH]c2nc(N3CCCC3)ncc2c(=O)n1-c1cccc(F)c1`, the INHIBITION is recorded as 2.69%.

As for `CCOC1COC2(CCN(CC3CCOCC3)CC2)C1` (stereo not drawn), the INHIBITION is 31.2%.

For `CS(=O)(=O)c1cnc(C2CCCC2)nc1C1CCCNC1` (stereo not drawn), the INHIBITION is 16.5%.

Regarding `COC(=O)c1cccn1C1CCN(Cc2cccnc2)CC1`, the INHIBITION is recorded as 11.6%.

As for `Cc1cc(C(=O)N(C)C2CCN(C)C2)c2ccc(F)cc2n1` (stereo not drawn), the INHIBITION was determined as 21.5%.

Consider `Cc1c[nH]c(CN2CCOC(c3ccc(Cl)c(Cl)c3)C2)c(C)c1=O` (stereo not drawn), for which the INHIBITION is recorded as 19.8%.

Regarding `Cn1ncc(C(=O)N2CCN(CCS(C)(=O)=O)CC2)c1Cl`, the INHIBITION came out at 30.95%.

For `Cc1cc(CN2CCN(c3nn4cc(C)nc4s3)CC2)on1`, the INHIBITION was 37%.

Turning to `Cc1cn2c(=O)c(-c3ccnc(N[C@@H]4CCOC4)n3)cnc2s1`, the INHIBITION is 17.4%.

For the compound `CN1CCC(Cc2nc(-c3ccnn3C)n(Cc3ccccc3)n2)CC1`, the INHIBITION was 64.6%.

Consider `O=C(c1ccsc1)N1C[C@@H]2OCCN(CCN3CCCC3)[C@@H]2C1`, for which the INHIBITION came out at 82.3%.

For the compound `CN(C)CC1CN(c2cnc3ccccc3n2)CCO1` (stereo not drawn), the INHIBITION turned out to be 38.8%.

Regarding `CCN1C[C@H]2CCN(C(=O)NC)CC[C@H]2S1(=O)=O`, the INHIBITION is reported as -0.813%.

On to `Cn1nc(C(=O)N2CCOCC2)cc1C(=O)Nc1cc(Cl)cc(Cl)c1`, for which the INHIBITION worked out at 45.9%.

With `COc1ncccc1NC(=O)NC1CCCN(c2ncccn2)C1` (stereo not drawn), the INHIBITION is given as -19.9%.

In the case of `c1cnc(N2CCO[C@H]3[C@H](OCCN4CCCC4)CC[C@@H]32)nc1`, the INHIBITION was 43.8%.

Turning to `Cc1nc(NC2CC2)c2c(n1)c(C)nn2C`, the INHIBITION turned out to be 29.3%.

Consider `CN(Cc1ccco1)C(=O)CN1CCCC1c1cccs1` (stereo not drawn), for which the INHIBITION stood at 62.3%.

Consider `CCC(C)NC(=O)c1cccc(CNC(=O)CC(F)(F)F)c1` (stereo not drawn), for which the INHIBITION came out at -76.9%.

Turning to `O=C(c1ccccc1-c1ccccc1)N1CCOC2(CNCCOC2)C1` (stereo not drawn), the INHIBITION is given as -16.5%.

For `OCCN1CCC(F)(F)C2(CCN(c3cnccn3)C2)C1` (stereo not drawn), the INHIBITION is listed as 16.6%.

On to `CN(Cc1cccc(OC(F)(F)F)c1)C(=O)Cc1ccon1`, for which the INHIBITION was 19.5%.

As to `CCCC(C#N)NC(=O)c1sccc1CC` (stereo not drawn), the INHIBITION is on record as 46.6%.

With `Cc1cc(C(=O)N(C)Cc2ccoc2)c(NC(=O)C(C)(C)C)s1`, the INHIBITION turned out to be -28.9%.
